PubChem BioAssay AID504834 (National Center for Advancing Translational Sciences (NCATS), 2011)
About 22,000 (6.9%) of roughly 320,000 compounds were called active. About 27% were inconclusive and are not listed. The sample as a whole holds a higher share of actives than the screen did. A number with no mark means an inactive call. Calls come from the whole dose curve; as a rule, active = well fitted inhibition curve with a large enough effect; inconclusive = small, poorly fitted or top-dose-only effect, or another doubt; inactive = no such curve, though single readings can be large or run the other way.

Assay: Primary qHTS for delayed death inhibitors of the malarial parasite plastid, 96 hour incubation
Details: P. falciparum luciferase reporter growth; series mostly up to 28.7 µM; activity change, negative = inhibition: at the top concentration
In short: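 Infected RBCs, 2% Hct / 0.05% parasitemia final; luciferase-reporter P. falciparum; cpd 96 h, 37 C, 5% CO2; luciferase detection reagent; luminescence.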
% is set by controls: 0 for no effect and ±100 for the full control effect; potency is the fitted concentration of half-maximal effect.

Structure (SMILES) | activity change, negative = inhibition | Potency
Cc1ccc(NNC(=O)c2c(F)cccc2Cl)cc1Cl | 34.9% | –
CCOC(=O)COn1c(=O)c(-c2ccc(OCC)cc2)[n+]([O-])c2ccccc21 | 80.9% | –
CCOC(=O)C1=NNC2(c3ccc(Cl)cc3)C(=O)N(c3cc(C)cc(C)c3)C(=O)C12 (configuration not stated) | 0% | –
O=C(NCC1CCCO1)c1cc2c([nH]c3ccccc32)c(-c2ccc(F)cc2)n1 (configuration not stated) | – | 9.28 µM (active)
CCOC(=O)N1CCC(c2cc(=O)n(-c3ccccc3)[nH]2)CC1 | 0.756% | –
Oc1ccc(N=Nc2nccs2)c(O)c1 | – | 11.7 µM (active)
CC(C)(C)C(=O)Nc1c(Br)c(C2CC2)nn1-c1ccccc1 | -2.14% | –
COc1ccccc1CNS(=O)(=O)c1ccc(C)cc1 | 8.44% | –
Cc1cccc(NS(=O)(=O)c2ccc(C(=O)NCC(C)(C)N3CCOCC3)cc2)c1C | 0.321% | –
CCCCOC(=O)Cn1c(=O)n(CC(=O)OCCCC)c2cc(C)ccc21 | -23.5% | –
COc1ccc2[nH]cc(CCN3C(=O)c4ccc(C(=O)O)cc4C3=O)c2c1 | 33.5% | –
Fc1ccc(OCc2nn3c(Cn4nnc5ccccc54)nnc3s2)cc1 | -28.1% | –
O=[N+]([O-])c1cccc(Nc2c3ccccc3nc3ccccc23)c1 | -0.0462% | –
Cc1ccc(NC(=O)COC(=O)C2C3CC4OC(=O)C2C4C3)cc1Cl (configuration not stated) | 0.766% | –
CC(C)(C)NC(=O)NC(=O)COC(=O)C1c2ccccc2Oc2ccccc21 | 16.9% | –
COc1ccccc1Cn1c(CO)nc2ccccc21 | 1.92% | –
COc1cc(NC(=O)NCC2CCN(Cc3ccc(C)cc3)CC2)cc(OC)c1OC | – | 10.4 µM (active)
C#CCOCCOCCOCCNc1nc(N2CCN(C(=O)[C@H](CCCCN)n3cc(CCC(=O)O)nn3)CC2)nc(N2CCN(C(=O)[C@H](CCCCN)n3cc(CC(C)O)nn3)CC2)n1 (some centres not stated) | 87.4% | –
O=C1/C(=C/c2cccs2)SC(=S)N1C1CCS(=O)(=O)C1 (configuration not stated) | -41.9% | –
c1ccc(-c2oc3ncnc(N4CCOCC4)c3c2-c2ccccc2)cc1 | -6.25% | –
O=C(CN(C(=O)CCC(=O)Nc1nccs1)c1ccc(F)cc1)NCc1ccc2c(c1)OCO2 | 45.9% | –
CSc1n[nH]c(=S)n1N | -1.76% | –
CCCCCCCN=C(C)c1ccccc1O | 22.3% | –
O=C(NCc1ccccn1)C1CCN(S(=O)(=O)c2ccc(Br)cc2)CC1 | 21.9% | –
CC(C)C[C@H](NC(=O)C1CCC(CNC(=O)[C@@H]2CCCN2C(=O)OC(C)(C)C)CC1)C(=O)O (some centres not stated) | 2.05% | –
CC(=O)C1=C(O)C(=O)N(c2ccc(Br)cc2)C1c1ccc([N+](=O)[O-])cc1 (configuration not stated) | -0.955% | –

Structure (SMILES) | activity change, negative = inhibition | Potency
CCOC(=O)CNC(=O)CN1C(=O)CCSc2ccccc21 | – | 11.7 µM (active)
COCCNc1nnc(SCC(=O)NNC(=O)c2ccco2)s1 | -15.4% | –
CC(=O)c1ccc(N2CCN(CC(O)c3ccccc3)CC2)cc1 (configuration not stated) | 7.18% | –
COc1ccc(C2Nc3ccccc3C(=O)N2c2ccc(F)cc2)cc1Cn1nnc2ccccc21 (configuration not stated) | – | 9.28 µM (active)
Cc1cc(C(=O)OCC(=O)Nc2ccccc2Cl)c(C)o1 | -28.2% | –
Cc1ccc2nc(-c3ccccc3)cc(C(=O)O)c2c1 | 13.1% | –
Cc1ccc(C(=O)CSc2ccccc2C(=O)O)cc1 | 188% | –
CCN(CC(=O)Nc1cc(Cl)ccc1C)C(=O)Cn1c(=O)cnc2ccccc21 | 36.2% | –
COc1cccc(Nc2nnc(SCC(=O)N3CC(C)OC(C)C3)s2)c1 (configuration not stated) | 34.9% | –
CC(=O)Nc1ccc(-c2nc3ccccc3o2)cc1 | -22.4% | –
COc1ccccc1NC(=O)CSc1nc2sc3c(c2c(=O)n1-c1ccccc1)CCN(C)C3 | – | 1.65 µM (active)
CN(CC(=O)NCCc1ccccn1)S(=O)(=O)c1ccc(Cl)cc1 | 10% | –
CCC1CCCCN1C(=S)Nc1ccc(S(=O)(=O)Nc2ncccn2)cc1 (configuration not stated) | – | 10.4 µM (active)
Nc1nc(SCC(=O)Nc2ccc(Cl)cc2C(F)(F)F)n[nH]1 | 14.2% | –
CCC(CC)C(=O)Nc1cccc(C(=O)N2CCCC2)c1 | – | 8.28 µM (active)
O=C(Cc1ccccc1F)NC1CCSc2ccccc21 (configuration not stated) | -14.4% | –
C=CCn1c(=O)c(C(=O)Nc2ncccc2O)c(O)c2ccccc21 | -8.16% | –
COc1ccc(C)cc1NC(=O)C(OC(=O)c1cccc(S(=O)(=O)N(C)c2ccccc2)c1)c1ccccc1 (configuration not stated) | -11.6% | –
CC(OC(=O)CCCOc1ccccc1)C(=O)Nc1ccc(Cl)cn1 (configuration not stated) | 0.813% | –
Cc1ccc(C(=O)OCC(=O)NCc2cc(C)c(O)c(C)c2)cc1S(=O)(=O)N1CCCCC1 | – | 14.7 µM (active)
COc1cc(Nc2nc3ccc(Cl)cc3n3cnnc23)cc(OC)c1OC | 7.11% | –
O=c1[nH]n(-c2cccc(Cl)c2)c2ncccc12 | 40.9% | –
COc1ccccc1CN(C)C(=O)c1cc2ccccc2o1 | -19.2% | –
CC(C)Oc1ccc(C(=O)NCC(=O)Nc2ccc3c(c2)CCC3)cc1 | 36.9% | –
Nc1nonc1-n1nnc(C(=O)N/N=C\c2ccncc2)c1CN1CCCCC1 | 79% | –
CC1CCCCN1S(=O)(=O)CCNC(=O)c1ccccc1 (configuration not stated) | 8.3% | –

Structure (SMILES) | activity change, negative = inhibition | Potency
O=C(N/N=C\C1CC=CCC1)c1ccc(Br)o1 (configuration not stated) | 2.65% | –
COc1ccc(-c2nc3n(c(=O)c2C#N)CCS3)c(OC)c1 | 37.4% | –
CCOC(=O)C1=C(C)NC(=O)N(C(C)=O)C1c1ccc(Cl)cc1 (configuration not stated) | – | 4.15 µM (active)
Cc1nc(N)nc(SCc2ccc([N+](=O)[O-])cc2)c1N | 18.6% | –
CCOc1ccc(S(=O)(=O)NCCC(=O)NCC(C)(C)N2CCOCC2)cc1 | 20.6% | –
COCCNc1nc(N)c([N+](=O)[O-])c(NCCO)n1 | 31.3% | –
O=C(Nc1ccc(N2CCCC2=O)cc1)c1cncc(Br)c1 | 1.63% | –
CCOc1ccc(-n2c(SCC(=O)OC)nc3sc4c(c3c2=O)CCN(C)C4)cc1 | – | 0.828 µM (active)
O=C(NCCc1ccc(C(F)(F)F)cc1)c1ccc2c(c1)OCO2 | 17.6% | –
COc1ccc(C(C#N)(CC(=O)O)c2cnccn2)cc1OC (configuration not stated) | 55.4% | –
COc1ccc(N2CC(C(=O)NCCS(=O)(=O)N3CCN(c4ccccc4)CC3)CC2=O)cc1 (configuration not stated) | 107% | –
O=C(Nc1ccc(F)cc1)N1CCCC(c2nc3c(nnn3Cc3ccccc3Cl)c(=O)[nH]2)C1 (configuration not stated) | 16.6% | –
O=C(NCc1cccc(C(F)(F)F)c1)c1cccc(S(=O)(=O)N2CCN(Cc3ccccc3)CC2)c1 | -17.2% | –
CC(NC(=O)C(=O)Nc1nccs1)c1ccccc1 (configuration not stated) | 17.2% | –
C=CCn1c(SCC(=O)NCCCO)nc2sc3c(c2c1=O)CCC3 | 44.6% | –
COc1ccccc1CN1CCN(C(c2ccccc2)c2ccccc2)CC1 | – | 8.28 µM (active)
CN(CC(=O)Nc1ccc(Cl)cc1)C(=O)CNC(=O)c1ccc2ccccc2c1 | 34.5% | –
CCOC(=O)c1nnn2c3ccccc3c(=O)n(C)c12 | 0% | –
CCOc1ccc(C(=O)Nc2ccc(S(=O)(=O)Nc3cc(C)on3)cc2)cc1 | – | 2.94 µM (active)
C#CCOCCOCCOCCNc1nc(N2CCN(C(=O)[C@H](CCCCN)n3cc([C@@H](N)C(C)CC)nn3)CC2)nc(N2CCN(C(=O)[C@H](Cc3ccc(O)cc3)n3cc([C@@H](N)C(C)CC)nn3)CC2)n1 (some centres not stated) | -11.3% | –
Cc1ccc(NC(=O)Nc2nnc(-c3ccncc3)s2)cc1 | – | 9.28 µM (active)
Cc1noc(NS(=O)(=O)c2ccc(NC(=O)C34CCC(CC3)C4)cc2)c1C | -16.6% | –
Cc1cccc(C(=O)NC(=S)N(C)C2CCCCC2)c1 | -85.4% | –
C=CCN1C(=O)C2(OCCCO2)c2cccc(Cl)c21 | -23.1% | –
O=C(NCCO)C(=O)NCC(c1ccc2c(c1)OCO2)N1CCN(c2ccc(F)cc2)CC1 (configuration not stated) | 3.63% | –
Cc1ccc(CN2C(=O)CCC2C(=O)NCCCN2CCCCC2C)cc1 (configuration not stated) | 200% | –

Structure (SMILES) | activity change, negative = inhibition | Potency
Cc1nonc1C1CCCN1C(=O)c1cc(COc2cccc(C(F)(F)F)c2)on1 (configuration not stated) | 14.5% | –
C#CCOCCOCCOCCNc1nc(N2CCN(C(=O)CCCCCCCCCCNC(=O)Cn3cc(CCCCCN)nn3)CC2)nc(N2CCN(C(=O)CCCCCCCCCCNC(=O)[C@H](CO)n3cc(CCCSC)nn3)CC2)n1 | – | 1.47 µM (active)
CCOC(=O)c1csc(NC(=O)c2ccc(S(=O)(=O)N3CCCC3)cc2)n1 | 5.07% | –
CC(C)(C)C(=O)COC(=O)c1cc(S(=O)(=O)N2CCCCC2)ccc1N1CCOCC1 | 19.3% | –
CCC(C)CCN1CCN=C1N(C)C (configuration not stated) | 51.7% | –
CC1CCN(C(=O)COC(=O)CCC(=O)c2cccs2)CC1 | 0.599% | –
COc1ccc(CN2CCNC(=O)C2CC(=O)NCc2cn[nH]c2-c2ccccc2)c(F)c1 (configuration not stated) | 8.51% | –
CC(/C=C/c1ccco1)=N/NC(=O)C1COc2ccccc2O1 (configuration not stated) | -5.91% | –
COc1ccccc1NC(=O)CCC(=O)OC(C)C(=O)c1ccccc1 (configuration not stated) | -3.12% | –
Cc1nc(N)[nH]c(=O)c1Oc1cccc(C(F)(F)F)c1 | -0.57% | –
O=S(=O)(Cc1noc(-c2ccc(OC(F)(F)F)cc2)n1)c1ccc(F)cc1 | -0.67% | –
COc1cc(C#Cc2ccc3cc(CCCO)oc(=O)c3c2)cc(OC)c1 | -9.41% | –
O=C(CCS(=O)(=O)c1ccc2c(c1)NC(=O)CS2)NCc1ccccc1Cl | 11.6% | –
COc1ccc(Cn2nnc3c(=O)[nH]c(C4CCN(C(=O)c5ccccc5Cl)CC4)nc32)cc1 | 9.4% | –
CC1CC(NC(=O)/C(C#N)=C/c2ccc[nH]2)CC(C)(C)C1 (configuration not stated) | – | 3.29 µM (active)
O=C(NCc1ccco1)C1CCCN1S(=O)(=O)c1ccccc1C(F)(F)F (configuration not stated) | -14% | –
CCOC(=O)c1ccc(NC(=O)c2nc[nH]c2C(=O)N[C@@H](CCCCNC(=O)OC(C)(C)C)C(=O)OC(C)(C)C)cc1 | – | 5.86 µM (active)
CCC(=O)Nc1cc(C(F)(F)F)ccc1N1CCCC1 | 29.3% | –
COc1ccc(NC(=O)CN(C)C(=O)c2ccc(COc3ccccc3)o2)cc1 | -4.52% | –
O=C(NCCCn1ccnc1)c1cc2c(s1)CCCC2 | 13.7% | –
CC(C)NC(=O)CCCn1c(=S)[nH]c2cc3c(cc2c1=O)OCO3 | 4.1% | –
COc1ccc(C2CC(c3ccccc3)=NN2C(=O)COC(=O)COc2ccccc2)cc1 (configuration not stated) | 23.8% | –
COc1cc2ccccc2cc1C(=O)N1CCOCC1 | 6.89% | –
C#CCOCCOCCOCCNc1nc(N2CCN(C(=O)CCCCCCCCCCNC(=O)[C@H](CCCCN)n3cc(C)nn3)CC2)nc(N2CCN(C(=O)CCCCCCCCCCNC(=O)[C@H](CO)n3cc(CCCSC)nn3)CC2)n1 | – | 0.294 µM (active)
